Test results: the supplement of paper PMC4166925
± gives the standard deviation of the averaged measurements. The full ranking holds about 33,000 sequences; the median of “E-score (dimensionless, -0.5 to 0.5)” is about -0.049, and the highest 2% start at about 0.37. The sample holds the highest values, similar sequences and a random draw of the others, so the mix is not that of the screen.

The sequences below were run on T1, PmTbr T-box DNA-binding domain (GST fusion) (assay: PBM E-score of 8-mer (E-score (dimensionless, -0.5 to 0.5)); Tbr is Tbrain of the sea star Patiria miniata (Pm) or the sea urchin Strongylocentrotus purpuratus (Sp); higher = stronger binding preference). Conditions: the construct has about 5 more residues each side.
T1 sequence: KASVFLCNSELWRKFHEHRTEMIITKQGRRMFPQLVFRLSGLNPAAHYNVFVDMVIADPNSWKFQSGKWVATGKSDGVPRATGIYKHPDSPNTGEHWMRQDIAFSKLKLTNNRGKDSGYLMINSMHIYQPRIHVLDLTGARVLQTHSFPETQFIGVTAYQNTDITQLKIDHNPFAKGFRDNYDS
Outline: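 Primer extension turned Universal Agilent oligonucleotide arrays double-stranded. They were incubated with 200 nM protein in PBS (pH 7.5); the protein was a GST-fused Tbr T-box DNA-binding domain expressed in BL21 E. coli at 20 °C and purified on glutathione. Every ungapped 8-mer was scored from the scanned, quantified probe intensities, and the Universal PBM Analysis Suite gave each an enrichment E-score averaged over duplicate arrays.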

Sequence | PBM E-score of 8-mer
GGGGGTGA | 0.2941 ± 0.0011
CCGTGAAC | 0.257 ± 0.04
AATGTGAT | 0.258 ± 0.039
AGCTGTCA | 0.3661 ± 0.003
TGTGTTAA | 0.365 ± 0.029
GTGTCGCA | 0.415 ± 0.0083
ATGTTATA | -0.0814 ± 0.076
CTTCTGGC | -0.0431 ± 0.0062
AGCAACAC | 0.383 ± 0.0078
GACATCTC | -0.14 ± 0.016
ACGTGTCG | 0.385 ± 0.022
CACCTCAA | 0.395 ± 0.022
AGCTGTGA | 0.404 ± 0.017
CATGCAGC | -0.0211 ± 0.03
AAGAAGTC | 0.0125 ± 0.0032
CTGACCTA | -0.194 ± 0.079
ATCACAGG | 0.195 ± 0.099
CAGGTGCC | 0.4 ± 0.0072
CTTGTTAA | 0.236 ± 0.09
CGACCAAC | 0.00547 ± 0.043
ACGGTGAG | 0.12 ± 0.014
AGGCACCA | -0.171 ± 0.024

Sequence | PBM E-score of 8-mer
AGACGCTG | -0.078 ± 0.052
CTTAAGAC | -0.218 ± 0.055
GCTAGCAA | 0.144 ± 0.015
AGTTAACA | 0.334 ± 0.013
ATCGCGAA | 0.335 ± 0.046
ACGTGATG | 0.137 ± 0.028
CGAGCAAA | -0.0522 ± 0.042
TGTCGACA | 0.371 ± 0.0078
GGCGTCAA | 0.4094 ± 0.001
AGGTGCTC | 0.0655 ± 0.042
CATGTGTC | 0.309 ± 0.03
GTGATAAA | 0.339 ± 0.07
AAGACATT | -0.203 ± 0.097
AGGCGCGC | 0.152 ± 0.021
ATTAAGTA | -0.154 ± 0.096
AGGTGACT | 0.31 ± 0.015
CCCCTCGG | -0.194 ± 0.016
TACACCGA | 0.042 ± 0.083
AATGTCGA | 0.0192 ± 0.036
AAGACACC | 0.3306 ± 0.0024
AACGCCTA | 0.279 ± 0.034
TAATGCGA | 0.0983 ± 0.054

Sequence | PBM E-score of 8-mer
ATAGGTGC | 0.414 ± 0.0057
GTCACCCA | 0.259 ± 0.056
ATACCTTA | 0.0857 ± 0.093
ATTCTCAA | 0.115 ± 0.051
ACACCTGG | 0.466 ± 0.0053
AATCTCAC | 0.382 ± 0.0088
ATTCGCAG | 0.297 ± 0.024
GAGCGCGA | 0.291 ± 0.019
CTTGACGC | 0.27 ± 0.0032
GAGAACCC | -0.0803 ± 0.011
AATGTGTA | 0.226 ± 0.029
GTATCCAC | 0.0223 ± 0.03
ACCTCACG | 0.269 ± 0.038
GGTGAGAA | 0.4754 ± 0.0012
ATATAGCG | 0.0197 ± 0.053
GAAGGTGA | 0.406 ± 0.011
AACCTGCG | 0.0979 ± 0.006
AACATTTG | 0.0235 ± 0.04
AACTGACG | 0.102 ± 0.036
TATTCACA | 0.411 ± 0.029
AACACATA | 0.373 ± 0.0082
GCCTACCA | 0.015 ± 0.093

Sequence | PBM E-score of 8-mer
CTCTTCTA | -0.215 ± 0.1
CGATCCAG | -0.0702 ± 0.018
CGCACTAG | 0.167 ± 0.021
CTGTTACA | 0.197 ± 0.0076
CAACGTCA | 0.0459 ± 0.035
AGGGCAAG | -0.2 ± 0.018
CGTTCACC | -0.0379 ± 0.073
CTCACCGC | 0.055 ± 0.076
CACACTCC | 0.402 ± 0.016
CACCTAAC | 0.408 ± 0.028
GGGCGAGA | 0.194 ± 0.052
CAGGCACC | -0.0396 ± 0.032
CGTGTCAG | 0.31284 ± 0.00018
ACGCCTGG | 0.236 ± 0.015
CACGTGTC | 0.385 ± 0.0079
AGCAACCT | -0.0154 ± 0.04
CTAGGTCC | -0.13 ± 0.071
ACCACCCT | 0.0583 ± 0.021
GCGCGAAA | 0.4397 ± 0.0003
CAACGCTC | -0.0448 ± 0.0033
